# Assay results from PubChem BioAssay AID1159580 (chemical genetic matrix, 2015).
# The whole screen tested about 5,500 compounds, of which about 2,000 (36%) were called active. Not shown: some 18% with an inconclusive outcome. Some of the results follow. Unmarked numbers belong to inactive results. Cut-off read from the data, not from the text of the source: active = normalized growth mostly below about 0.91 (no sharp cut-off); inconclusive = no clear call, values can overlap the other calls; inactive = mostly above about 0.92.
# Experiment: chemical genetic growth profiling, strain panel (AID 1159580);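 note: tested at 20 µM; growth read once vehicle control cultures reached saturation at 30 °C; 1 = growth at the plate median or of vehicle wells; lower values mean less growth of the strain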
# Conditions: S. cerevisiae deletion strains, growth OD
# [1] = locus YHR030C, strain SLT2, active compounds read low
# [2] = locus YHR079C, strain IRE1, active compounds read low
# [3] = locus YJL095W, strain BCK1, active compounds read low
# [4] = locus YJR066W, strain TOR1, active compounds read low
# [5] = locus YLR113W, strain HOG1, active compounds read low
# [6] = locus YNL183C, strain NPR1, active compounds read low
# [7] = locus YOR231W, strain MKK1, active compounds read low
# [8] = locus YPL256C, strain CLN2, active compounds read low
smiles,measurement,setting,value
COc1cc(OC)c(C(C)=O)c(O)c1C,normalized growth,"locus YAL021C, strain ccr4, active compounds read low",0.991
same,normalized growth,"locus YAL026C, strain drs2, active compounds read low",0.908
same,normalized growth,"locus YAL030W, strain snc1, active compounds read low",0.953
same,normalized growth,"locus YBL061C, strain skt5, active compounds read low",0.923
same,normalized growth,"locus YBR009C, strain hhf1, active compounds read low",0.88 (active)
same,normalized growth,"locus YBR023C, strain chs3, active compounds read low",0.905 (active)
same,normalized growth,"locus YBR171W, strain sec66, active compounds read low",0.945
same,normalized growth,"locus YBR231C, strain swc5, active compounds read low",0.934
same,normalized growth,"locus YBR279W, strain paf1, active compounds read low",0.951
same,normalized growth,"locus YCL011C, strain gbp2, active compounds read low",0.905 (active)
same,normalized growth,"locus YCL016C, strain dcc1, active compounds read low",0.956
same,normalized growth,"locus YCL061C, strain MRC1, active compounds read low",0.937
same,normalized growth,"locus YCL069W, strain vba3, active compounds read low",0.942
same,normalized growth,"locus YCR088W, strain abp1, active compounds read low",0.937
same,normalized growth,"locus YDL005C, strain med2, active compounds read low",0.978
same,normalized growth,"locus YDL040C, strain nat1, active compounds read low",0.949
same,normalized growth,"locus YDR001C, strain nth1, active compounds read low",0.939
same,normalized growth,"locus YDR069C, strain doa4, active compounds read low",0.948
same,normalized growth,"locus YDR137W, strain rgp1, active compounds read low",0.859
same,normalized growth,"locus YDR159W, strain sac3, active compounds read low",0.847 (active)
same,normalized growth,"locus YDR195W, strain ref2",1.13
same,normalized growth,"locus YDR297W, strain sur2, active compounds read low",0.941
same,normalized growth,"locus YDR334W, strain swr1, active compounds read low",0.946
same,normalized growth,"locus YDR335W, strain msn5, active compounds read low",0.95
same,normalized growth,"locus YDR392W, strain spt3, active compounds read low",0.758
same,normalized growth,"locus YEL003W, strain gim4, active compounds read low",0.923
same,normalized growth,"locus YEL037C, strain rad23, active compounds read low",0.938
same,normalized growth,"locus YEL061C, strain CIN8 (second series), active compounds read low",0.931
same,normalized growth,"locus YER015W, strain faa2, active compounds read low",0.955
same,normalized growth,"locus YER016W, strain bim1, active compounds read low",0.954
same,normalized growth,"locus YER111C, strain swi4, active compounds read low",0.95
same,normalized growth,"locus YER155C, strain BEM2 (second series), active compounds read low",0.735 (active)
same,normalized growth,"locus YFR010W, strain ubp6, active compounds read low",0.932
same,normalized growth,"locus YGL167C, strain pmr1, active compounds read low",0.945
same,normalized growth,"locus YGL173C, strain kem1, active compounds read low",0.921
same,normalized growth,"locus YGL227W, strain vid30, active compounds read low",0.913 (active)
same,normalized growth,"locus YGL240W, strain doc1, active compounds read low",0.812 (active)
same,normalized growth,"locus YGL253W, strain hxk2, active compounds read low",0.935
same,normalized growth,"locus YHR013C, strain ard1, active compounds read low",0.875
same,normalized growth,"locus YHR027C, strain rpn1, active compounds read low",0.969
same,normalized growth,[1],0.931
same,normalized growth,[2],0.935
same,normalized growth,"locus YHR142W, strain chs7, active compounds read low",0.877
same,normalized growth,"locus YJL092W, strain hpr5, active compounds read low",0.946
same,normalized growth,"locus YJL095W, strain BCK1 (second series), active compounds read low",0.944
same,normalized growth,[3],0.927
same,normalized growth,"locus YJL115W, strain asf1, active compounds read low",0.944
same,normalized growth,"locus YJL129C, strain trk1, active compounds read low",0.903
same,normalized growth,"locus YJL154C, strain vps35, active compounds read low",0.939
same,normalized growth,"locus YJL164C, strain tpk1, active compounds read low",0.93
same,normalized growth,"locus YJL166W, strain qcr8, active compounds read low",0.912
same,normalized growth,"locus YJL187C, strain SWE1, active compounds read low",0.945
same,normalized growth,[4],0.855
same,normalized growth,"locus YKL160W, strain elf1, active compounds read low",0.956
same,normalized growth,"locus YKR026C, strain gcn3, active compounds read low",0.93
same,normalized growth,"locus YKR091W, strain srl3, active compounds read low",0.946
same,normalized growth,"locus YLL001W, strain dnm1, active compounds read low",0.939
same,normalized growth,"locus YLL026W, active compounds read low",0.953
same,normalized growth,"locus YLL041C, strain sdh2, active compounds read low",0.961
same,normalized growth,"locus YLR027C, strain aat2, active compounds read low",0.962
same,normalized growth,[5],0.901
same,normalized growth,"locus YLR221C, strain rsa3, active compounds read low",0.884 (active)
same,normalized growth,"locus YLR258W, strain gsy2, active compounds read low",0.933
same,normalized growth,"locus YLR262C, strain YPT6 (second series), active compounds read low",0.856 (active)
same,normalized growth,"locus YLR320W, strain mms22, active compounds read low",0.87 (active)
same,normalized growth,"locus YLR342W, strain FKS1, active compounds read low",0.954
same,normalized growth,"locus YLR357W, strain rsc2, active compounds read low",0.942
same,normalized growth,"locus YLR370C, strain arc18, active compounds read low",0.938
same,normalized growth,"locus YLR384C, strain iki3, active compounds read low",0.974
same,normalized growth,"locus YML120C, strain ndi1, active compounds read low",0.889 (active)
same,normalized growth,"locus YMR058W, strain fet3, active compounds read low",0.908
same,normalized growth,"locus YMR125W, strain sto1, active compounds read low",0.984
same,normalized growth,"locus YMR129W, active compounds read low",0.944
same,normalized growth,"locus YMR205C, strain PFK2, active compounds read low",0.903
same,normalized growth,"locus YMR231W, strain pep5, active compounds read low",0.982
same,normalized growth,"locus YNL071W, strain lat1, active compounds read low",0.919
same,normalized growth,[6],0.887
same,normalized growth,"locus YNL209W, strain ssb2, active compounds read low",0.96
same,normalized growth,"locus YNL248C, strain rpa49, active compounds read low",0.917
same,normalized growth,"locus YNL322C, strain KRE1 (second series), active compounds read low",0.927
same,normalized growth,"locus YNR049C, strain mso1, active compounds read low",0.937
same,normalized growth,"locus YOR001W, strain rrp6, active compounds read low",0.95
same,normalized growth,"locus YOR070C, strain gyp1, active compounds read low",0.937
same,normalized growth,"locus YOR080W, strain dia2, active compounds read low",0.943
same,normalized growth,"locus YOR083W, strain WHI5, active compounds read low",0.942
same,normalized growth,"locus YOR106W, strain vam3, active compounds read low",0.91
same,normalized growth,[7],0.96
same,normalized growth,"locus YOR265W, strain rbl2, active compounds read low",0.962
same,normalized growth,"locus YOR270C, strain vph1, active compounds read low",0.744 (active)
same,normalized growth,"locus YOR290C, strain snf2, active compounds read low",0.83 (active)
same,normalized growth,"locus YPL051W, strain arl3, active compounds read low",0.972
same,normalized growth,"locus YPL078C, strain atp4, active compounds read low",0.908
same,normalized growth,"locus YPL106C, strain sse1, active compounds read low",0.9
same,normalized growth,"locus YPL240C, strain hsp82, active compounds read low",0.94
same,normalized growth,[8],0.91
COc1cc(O)c(C(C)=O)c(O)c1,normalized growth,[1],1.05
same,normalized growth,[2],1.03
same,normalized growth,[3],0.989
same,normalized growth,[4],0.979
same,normalized growth,[5],0.935
same,normalized growth,[6],0.925
same,normalized growth,[7],1.04
same,normalized growth,[8],0.992
